Measurements: the supplement of paper PMC12669032

What was measured:
Test in all cases: growth AUC relative to DMSO control (median of replicates) (fraction); higher = more growth (less inhibition), active = hit call of the paper
Settings in all cases: 20 µM; 24 h;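 active = AUC reduced over 20% with Padj below 0.05 in at least 2 of 3 replicates; inactive = otherwise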
Akkermansia muciniphila = system: Akkermansia muciniphila
How it was run: (§1)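 Area under the growth curve was normalised to the plate median of solvent-only wells, or to row and column medians on the industrial chemical plate. Growth curves came from anaerobic gut bacterial monocultures in mGAM at 37 °C, seeded at OD600 0.05 with 20 µM compound (1% DMSO), and read at OD600 hourly for 24 h with the minimum OD set to 0. The value is the median of three biological replicates grown on separate days.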

Bacteroides caccae = system: Bacteroides caccae
How it was run: as §1

Bacteroides clarus = system: Bacteroides clarus
How it was run: as §1

Bacteroides dorei = system: Bacteroides dorei
How it was run: as §1

Bacteroides stercoris = system: Bacteroides stercoris
How it was run: as §1

[1] = system: Bacteroides thetaiotaomicron
How it was run: as §1

Bacteroides uniformis = system: Bacteroides uniformis
How it was run: as §1

[2] = system: Bifidobacterium longum subsp. longum
How it was run: as §1

Clostridium difficile = system: Clostridium difficile
How it was run: as §1

Collinsella aerofaciens = system: Collinsella aerofaciens
How it was run: as §1

Measured: growth AUC

CC(CNC(=S)[S-])NC(=S)[S-].[Zn+2] (mixture of isomers)
inactive: Akkermansia muciniphila 1.05 | Bacteroides caccae 0.937 | Bacteroides clarus 1.02 | Bacteroides dorei 1 | Bacteroides stercoris 1.12 | [1] 1.01 | Bacteroides uniformis 1.03 | [2] 0.975 | Clostridium difficile 1 | Collinsella aerofaciens 0.999

Br[C@@H]1CC[C@@H](Br)[C@@H](Br)CC[C@H](Br)[C@H](Br)CC[C@H]1Br
inactive: Akkermansia muciniphila 1.04 | Bacteroides caccae 0.941 | Bacteroides clarus 1 | Bacteroides dorei 0.985 | Bacteroides stercoris 1 | [1] 0.978 | Bacteroides uniformis 0.977 | [2] 0.979 | Clostridium difficile 1 | Collinsella aerofaciens 0.815

CN(C)C(=O)Nc1ccc(Cl)c(Cl)c1
inactive: Akkermansia muciniphila 0.951 | Bacteroides caccae 0.995 | Bacteroides clarus 0.975 | Bacteroides dorei 0.981 | Bacteroides stercoris 1.08 | [1] 0.99 | Bacteroides uniformis 0.954 | [2] 1.09 | Clostridium difficile 0.965 | Collinsella aerofaciens 0.992

CCOc1ccc(NC(=O)OC(C)C)cc1OCC
inactive: Akkermansia muciniphila 1.08 | Bacteroides caccae 0.95 | Bacteroides clarus 1.02 | Bacteroides dorei 0.928 | Bacteroides stercoris 1.2 | [1] 0.844 | Bacteroides uniformis 0.938 | [2] 1.05 | Clostridium difficile 0.971 | Collinsella aerofaciens 0.974

Cc1[nH]oc(=O)c1N=Nc1ccccc1Cl
inactive: Akkermansia muciniphila 0.935 | Bacteroides caccae 0.996 | Bacteroides clarus 0.95 | Bacteroides dorei 0.951 | Bacteroides stercoris 0.828 | [1] 1.01 | Bacteroides uniformis 1.02 | [2] 1.04 | Clostridium difficile 0.964 | Collinsella aerofaciens 0.961

C=CCOC(Cn1ccnc1)c1ccc(Cl)cc1Cl (stereo not given)
inactive: Akkermansia muciniphila 0.972 | Bacteroides caccae 0.944 | Bacteroides clarus 0.96 | Bacteroides dorei 0.959 | Bacteroides stercoris 1.12 | [1] 0.983 | Bacteroides uniformis 0.941 | [2] 1.05 | Clostridium difficile 0.926 | Collinsella aerofaciens 0.873

ClC=C(c1ccc(Cl)cc1)c1ccc(Cl)cc1
inactive: Akkermansia muciniphila 1.05 | Bacteroides caccae 0.896 | Bacteroides clarus 0.959 | Bacteroides dorei 0.914 | Bacteroides stercoris 0.945 | [1] 0.975 | Bacteroides uniformis 0.996 | [2] 1 | Clostridium difficile 0.977 | Collinsella aerofaciens 0.893

CC(=O)Nc1cc(NS(=O)(=O)C(F)(F)F)c(C)cc1C
inactive: Akkermansia muciniphila 0.856 | Bacteroides caccae 1.04 | Bacteroides clarus 0.973 | Bacteroides dorei 1.02 | Bacteroides stercoris 0.886 | [1] 1.01 | Bacteroides uniformis 1.02 | [2] 0.92 | Clostridium difficile 1.08 | Collinsella aerofaciens 1.06

CCCN(CCOc1c(Cl)cc(Cl)cc1Cl)C(N)=O
inactive: Akkermansia muciniphila 0.911 | Bacteroides caccae 0.899 | Bacteroides clarus 0.959 | Bacteroides dorei 0.935 | Bacteroides stercoris 0.98 | [1] 0.961 | Bacteroides uniformis 0.894 | [2] 0.971 | Clostridium difficile 0.987 | Collinsella aerofaciens 0.993

CCc1cccc(CC)c1N(COC)C(=O)C(=O)O
inactive: Akkermansia muciniphila 0.957 | Bacteroides caccae 1.03 | Bacteroides clarus 0.971 | Bacteroides dorei 1.01 | Bacteroides stercoris 1.03 | [1] 1.03 | Bacteroides uniformis 1.02 | [2] 0.989 | Clostridium difficile 1.02 | Collinsella aerofaciens 1.03

CC1=C(C(=O)Nc2ccccc2)CCCO1
inactive: Akkermansia muciniphila 0.955 | Bacteroides caccae 0.992 | Bacteroides clarus 1.01 | Bacteroides dorei 1.01 | Bacteroides stercoris 0.951 | [1] 0.99 | Bacteroides uniformis 1.06 | [2] 1.15 | Clostridium difficile 1.01 | Collinsella aerofaciens 1.01

Oc1ccccc1O
inactive: Akkermansia muciniphila 0.968 | Bacteroides caccae 1.02 | Bacteroides clarus 1.03 | Bacteroides dorei 1 | Bacteroides stercoris 1 | [1] 1.03 | Bacteroides uniformis 1.04 | [2] 0.911 | Clostridium difficile 1.01 | Collinsella aerofaciens 1.01

CC1(C)C(=O)Oc2ccc(OS(C)(=O)=O)cc21
inactive: Akkermansia muciniphila 1.03 | Bacteroides caccae 1.05 | Bacteroides clarus 0.993 | Bacteroides dorei 1.02 | Bacteroides stercoris 1.06 | [1] 0.988 | Bacteroides uniformis 0.986 | [2] 0.988 | Clostridium difficile 0.99 | Collinsella aerofaciens 0.997

CN(C)C(N)=O
inactive: Akkermansia muciniphila 1.05 | Bacteroides caccae 0.949 | Bacteroides clarus 0.998 | Bacteroides dorei 0.982 | Bacteroides stercoris 1.05 | [1] 0.99 | Bacteroides uniformis 0.971 | [2] 0.973 | Clostridium difficile 1.03 | Collinsella aerofaciens 0.977

COC(=O)C(C)Oc1ccc(Oc2ncc(C(F)(F)F)cc2Cl)cc1 (stereo not given)
inactive: Akkermansia muciniphila 1.11 | Bacteroides caccae 0.968 | Bacteroides clarus 0.977 | Bacteroides dorei 0.964 | Bacteroides stercoris 0.912 | [1] 0.992 | Bacteroides uniformis 0.886 | [2] 1.02 | Clostridium difficile 0.98 | Collinsella aerofaciens 0.954

CC(C)COC(=O)COc1cc(Cl)c(Cl)cc1Cl
inactive: Akkermansia muciniphila 0.952 | Bacteroides caccae 0.864 | Bacteroides clarus 0.993 | Bacteroides dorei 0.971 | Bacteroides stercoris 1.15 | [1] 0.978 | Bacteroides uniformis 1.01 | [2] 1.03 | Clostridium difficile 1 | Collinsella aerofaciens 0.91

NC(=O)c1c(Cl)cccc1Cl
inactive: Akkermansia muciniphila 0.966 | Bacteroides caccae 0.94 | Bacteroides clarus 1 | Bacteroides dorei 1.01 | Bacteroides stercoris 1.06 | [1] 0.998 | Bacteroides uniformis 0.978 | [2] 1 | Clostridium difficile 0.98 | Collinsella aerofaciens 0.974

CSc1nc(NC2CC2)nc(NC(C)(C)C)n1
inactive: Akkermansia muciniphila 0.845 | Bacteroides caccae 1.03 | Bacteroides clarus 0.988 | Bacteroides dorei 1.03 | Bacteroides stercoris 0.871 | [1] 0.895 | Bacteroides uniformis 1 | [2] 1.04 | Clostridium difficile 1.04 | Collinsella aerofaciens 1.06

O=C(O)c1cccc2nnsc12
inactive: Akkermansia muciniphila 0.935 | Bacteroides caccae 0.996 | Bacteroides clarus 0.998 | Bacteroides dorei 0.964 | Bacteroides stercoris 0.963 | [1] 1.01 | Bacteroides uniformis 1.01 | [2] 1.03 | Clostridium difficile 0.99 | Collinsella aerofaciens 0.977

Oc1cccc2ccccc12
inactive: Akkermansia muciniphila 1 | Bacteroides caccae 1.04 | Bacteroides clarus 1 | Bacteroides dorei 0.987 | Bacteroides stercoris 0.943 | [1] 0.993 | Bacteroides uniformis 0.976 | [2] 0.999 | Clostridium difficile 0.98 | Collinsella aerofaciens 0.959

CCc1ccc(C(c2ccc(CC)cc2)C(Cl)Cl)cc1
inactive: Akkermansia muciniphila 0.859 | Bacteroides caccae 0.912 | Bacteroides clarus 0.952 | Bacteroides dorei 1.02 | Bacteroides stercoris 0.931 | [1] 0.977 | Bacteroides uniformis 1.02 | [2] 0.972 | Clostridium difficile 1.03 | Collinsella aerofaciens 0.901

CON=C(Cc1cccnc1)c1ccc(Cl)cc1Cl
inactive: Akkermansia muciniphila 1.06 | Bacteroides caccae 0.889 | Bacteroides clarus 0.971 | Bacteroides dorei 0.938 | Bacteroides stercoris 1.28 | [1] 0.91 | Bacteroides uniformis 0.921 | [2] 0.998 | Clostridium difficile 1 | Collinsella aerofaciens 0.945

O=S(=O)(Oc1ccc(Cl)cc1)c1ccccc1
inactive: Akkermansia muciniphila 0.785 | Bacteroides caccae 0.959 | Bacteroides clarus 0.967 | Bacteroides dorei 0.941 | Bacteroides stercoris 0.874 | [1] 0.964 | Bacteroides uniformis 0.972 | [2] 1.01 | Clostridium difficile 1 | Collinsella aerofaciens 0.978

COc1cc(OC)c(Cl)cc1N
inactive: Akkermansia muciniphila 0.954 | Bacteroides caccae 0.994 | Bacteroides clarus 0.995 | Bacteroides dorei 1.02 | Bacteroides stercoris 1.09 | [1] 1.01 | Bacteroides uniformis 1.01 | [2] 0.912 | Clostridium difficile 1.01 | Collinsella aerofaciens 1.03

CCOCOc1ccc(C(=O)Nc2cccc(Cl)c2Cl)cc1
inactive: Akkermansia muciniphila 1.04 | Bacteroides caccae 0.855 | Bacteroides clarus 0.881 | Bacteroides dorei 0.972 | Bacteroides stercoris 0.836 | [1] 0.884 | Bacteroides uniformis 0.912 | [2] 0.907 | Clostridium difficile 1.02 | Collinsella aerofaciens 0.956

CCOC(=O)Cc1[nH]nc2ccc(Cl)cc12
inactive: Akkermansia muciniphila 0.921 | Bacteroides caccae 1.01 | Bacteroides clarus 1.01 | Bacteroides dorei 0.996 | Bacteroides stercoris 1.15 | [1] 1.01 | Bacteroides uniformis 1.01 | [2] 0.989 | Clostridium difficile 1 | Collinsella aerofaciens 0.969

COC(=O)c1ccc(I)cc1S(=O)(=O)[N-]C(=O)Nc1nc(C)nc(OC)n1.[Na+]
inactive: Akkermansia muciniphila 1.25 | Bacteroides caccae 0.901 | Bacteroides clarus 0.992 | Bacteroides dorei 0.933 | Bacteroides stercoris 1.01 | [1] 1.06 | Bacteroides uniformis 0.941 | [2] 1.01 | Clostridium difficile 0.991 | Collinsella aerofaciens 0.977

CN(C(=O)NC(C)(C)c1ccccc1)c1ccccc1
inactive: Akkermansia muciniphila 0.911 | Bacteroides caccae 1.04 | Bacteroides clarus 0.999 | Bacteroides dorei 0.988 | Bacteroides stercoris 0.824 | [1] 1.01 | Bacteroides uniformis 1.03 | [2] 0.916 | Clostridium difficile 1.04 | Collinsella aerofaciens 0.969

c1ccc2cc3c(ccc4ccccc43)cc2c1
inactive: Akkermansia muciniphila 1.01 | Bacteroides caccae 0.994 | Bacteroides clarus 1 | Bacteroides dorei 0.993 | Bacteroides stercoris 0.994 | [1] 1.01 | Bacteroides uniformis 1.01 | [2] 0.962 | Clostridium difficile 0.992 | Collinsella aerofaciens 1

CC(C)(c1ccc(O)cc1)c1ccc(O)cc1
inactive: Akkermansia muciniphila 1.01 | Bacteroides caccae 1.07 | Bacteroides clarus 1.04 | Bacteroides dorei 1.01 | Bacteroides stercoris 1.14 | [1] 1.02 | Bacteroides uniformis 1.06 | [2] 1.06 | Clostridium difficile 1.08 | Collinsella aerofaciens 1.03
